Reference: PubChem BioAssay AID1345085 (National Center for Advancing Translational Sciences (NCATS), 2018)
Inconclusive results are not listed. Calls of active or inactive are those of the source. The call rests on the fitted dose curve; in most records, active means well fitted cell-killing curve with a large enough effect; inconclusive means small, poorly fitted or top-dose-only effect, or effect the other way; inactive means no such curve, though single readings can be large or run the other way.

system: HeLa; assay: Confirmatory qHTS for gynecologic anti-cancer compounds from libraries of approved drugs and bioactive compounds; conditions: gynecologic cancer cell panel viability, ATPlite luminescence, 48 h; series mostly up to 57.6 µM; activity change, negative = viability loss: at the top concentration; further: nearly all actives have a fitted effect of over 55% in size
Outline: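 Cells (1,000/well) plated 16 h, then exposed 48 h at 37 °C to 11 concentrations (1:3) from 57.5 uM to 0.977 nM. Viability by ATPlite luminescence after 15 min; IC50 derived, with HEK 293T used for selectivity index.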
On the % scale 0 is the no-effect control and ±100 the full control effect; potency means the concentration at half of the fitted maximal effect.

Row | Structure (SMILES) | Potency | activity change, negative = viability loss
1 | Cc1nc(N)sc1-c1ccnc(Nc2ccc(N3CCOCC3)cc2)n1 | 2170 nM (active) | 
2 | COc1cc2nccc(Oc3ccc(NC(=O)C4(C(=O)Nc5ccc(F)cc5)CC4)cc3)c2cc1OC | 13700 nM (active) | 
3 | O=C1Cc2cc(CCN3CCN(c4nsc5ccccc45)CC3)c(Cl)cc2N1 |  | -11% (inactive)
4 | C[C@]12CCC(=O)C=C1CC[C@@H]1[C@@H]2[C@@H](O)C[C@@]2(C)[C@H]1CC[C@]2(O)C(=O)CO |  | -2.25% (inactive)
5 | CC(C)C[C@H](NC(=O)[C@H](Cc1ccccc1)NC(=O)c1cnccn1)B(O)O | 6110 nM (active) | 
6 | CN1CCN(c2ccc(OC(F)(F)F)c(Nc3ncc4c(n3)-c3c(c(C(N)=O)nn3CCO)CC4)c2)CC1 | 61.1 nM (active) | 
7 | Cn1c(=O)c(-c2c(Cl)cccc2Cl)cc2cnc(Nc3cccc(C(=O)O)c3)nc21 | 2430 nM (active) | 
8 | Cc1cc(Nc2nc(N[C@@H](C)c3ccc(F)cc3)c(C#N)cc2F)n[nH]1 | 1090 nM (active) | 
9 | COc1cccc2c1C(=O)c1c(O)c3c(c(O)c1C2=O)C[C@@](O)(C(=O)CO)C[C@@H]3O[C@H]1C[C@H](N)[C@H](O)[C@H](C)O1 | 6850 nM (active) | 
10 | Cc1cc(CN2CCN(c3c(Br)cnc4nc(-c5ccc(N6CCN(C)CC6)cc5)[nH]c34)CC2)no1 | 3060 nM (active) | 
11 | COc1cc(N2CCC(N3CCN(C)CC3)CC2)ccc1Nc1ncc(Cl)c(Nc2ccccc2S(=O)(=O)C(C)C)n1 | 769 nM (active) | 
12 | NS(=O)(=O)c1ccc(Nc2nc(OCC3CCCCC3)c3[nH]cnc3n2)cc1 | 24300 nM (active) | 
13 | O=C(Nc1cn[nH]c1-c1nc2ccc(CN3CCOCC3)cc2[nH]1)NC1CC1 | 43.2 nM (active) | 
14 | CCc1cccc(CC)c1NC(=O)N1Cc2[nH]nc(NC(=O)c3ccc(N4CCN(C)CC4)cc3)c2C1 | 1530 nM (active) | 
15 | Nc1cccc(-c2cc3c(Oc4cccc(O)c4)ncnc3[nH]2)c1 | 9680 nM (active) | 
16 | CC(=O)OC12COC1CC(O)C1(C)C(=O)C(O)C3=C(C)C(OC(=O)C(O)C(NC(=O)OC(C)(C)C)c4ccccc4)CC(O)(C(OC(=O)c4ccccc4)C21)C3(C)C (configuration not stated) | 9.7 nM (active) | 
17 | CCn1c(-c2nonc2N)nc2c(C#CC(C)(C)O)ncc(OCC3CCCNC3)c21 (configuration not stated) | 21700 nM (active) | 
18 | Cn1cnc2c(F)c(Nc3ccc(Br)cc3Cl)c(C(=O)NOCCO)cc21 |  | -20% (inactive)
19 | CN[C@@H](C)C(=O)N[C@H]1CN(C(=O)CC(C)C)CC[C@H]2CC[C@@H](C(=O)NC(c3ccccc3)c3ccccc3)N2C1=O |  | -6.64% (inactive)

Row | Structure (SMILES) | Potency | activity change, negative = viability loss
20 | Nc1ccccc1NC(=O)c1ccc(CNc2nccc(-c3cccnc3)n2)cc1 | 1530 nM (active) | 
21 | CC1=C(/C=C/C(C)=C/C=C/C(C)=C/C(=O)Nc2ccc(O)cc2)C(C)(C)CCC1 | 24300 nM (active) | 
22 | NC(=O)Nc1cc(-c2cccc(F)c2)sc1C(=O)NC1CCCNC1 (configuration not stated) | 1220 nM (active) | 
23 | CC(=O)O[C@H]1C(=O)[C@@]2(C)[C@H]([C@H](OC(=O)c3ccccc3)[C@]3(O)C[C@H](OC(=O)[C@H](O)[C@@H](NC(=O)c4ccccc4)c4ccccc4)C(C)=C1C3(C)C)[C@]1(OC(C)=O)CO[C@@H]1C[C@@H]2O | 16.3 nM (active) | 
24 | CCCCc1nc2cc(/C=C/C(=O)NO)ccc2n1CCN(CC)CC | 1720 nM (active) | 
25 | CC[C@H](CC#N)OC(=O)N[C@@H](C)c1cccc(NC(=O)Nc2ccc(-c3cnco3)c(OC)c2)c1 | 8630 nM (active) | 
26 | Cc1cc(C(=O)N2CCN(c3cccc(Cl)c3)CC2)n(-c2ccccc2)n1 | 2170 nM (active) | 
27 | Cc1cc(Nc2nc(N[C@@H](C)c3ncc(F)cn3)ncc2Cl)n[nH]1 | 968 nM (active) | 
28 | OCCNC1CCCc2c1[nH]c1ccc(-c3ccccc3)cc21 (configuration not stated) | 1930 nM (active) | 
29 | Cc1ccc(C(=O)Nc2cccc(C(F)(F)F)c2)cc1-c1ccc2nc(NCCN3CCOCC3)ncc2c1 | 7690 nM (active) | 
30 | CC(C)(C(=O)NCC(F)(F)C(F)(F)F)C(=O)NC1C(=O)Nc2ccccc2-c2ccccc21 (configuration not stated) | 6110 nM (active) | 
31 | COc1cc(N2CCC(N)CC2)ccc1Nc1ncc(Cl)c(-c2c[nH]c3ccccc23)n1 | 544 nM (active) | 
32 | COc1cc2c(cc1-c1c(C)noc1C)ncc1[nH]c(=O)n(C(C)c3ccccn3)c12 (configuration not stated) | 544 nM (active) | 
33 | CC(C)CC(=O)Nc1n[nH]c2c1CN(C(=O)C1CCN(C)CC1)C2(C)C | 3430 nM (active) | 
34 | Cc1nc2ccc(CN(C)c3ccc(C(=O)NC(CCC(=O)O)C(=O)O)s3)cc2c(=O)[nH]1 (configuration not stated) | 54.4 nM (active) | 
35 | CC(C)n1c(/C=C/[C@@H](O)C[C@@H](O)CC(=O)O)c(-c2ccc(F)cc2)c2ccccc21 | 5440 nM (active) | 
36 | CCCCc1oc2ccccc2c1C(=O)c1cc(I)c(OCCN(CC)CC)c(I)c1 | 50100 nM (active) | 
37 | Cc1cnc(Nc2ccc(CN3CCOCC3)cc2)nc1Nc1cccc(S(=O)(=O)NC(C)(C)C)c1 | 2170 nM (active) | 
